# Assays:
# Assay in all cases: SPOT peptide array binding signal intensity (averaged, normalized) (arbitrary units (background-subtracted, floor 0; scale differs between SH3 domains)); higher = stronger binding of the SH3 domain to the peptide
# [1] = biological target: AgAbp1
# Procedure, shortened: (§1)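 To measure binding, SH3 domains from four yeast species were fused to GST, expressed in E. coli BL21(DE3) and purified on glutathione Sepharose. Each domain was incubated at 10 μg/ml overnight at 4°C on cellulose membranes with synthetic 15-mer peptides whose cysteines were replaced by serines. Anti-GST antibody, an HRP anti-mouse secondary and luminol were used for detection, and images were quantified with Genespotter. Reported binding signal is normalized, background-subtracted spot intensity averaged over replicates, in arbitrary units that differ between domains.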
# [2] = biological target: AgBbc1
# Procedure, shortened: as §1
# [3] = biological target: AgBem1-D1
# Procedure, shortened: as §1
# [4] = biological target: AgBzz1-D1
# Procedure, shortened: as §1
# [5] = biological target: AgBzz1-D2
# Procedure, shortened: as §1
# [6] = biological target: AgCyk3
# Procedure, shortened: as §1
# [7] = biological target: AgFus1
# Procedure, shortened: as §1
# [8] = biological target: AgHof1
# Procedure, shortened: as §1
# [9] = biological target: AgHse1
# Procedure, shortened: as §1
# [10] = biological target: AgLsb1
# Procedure, shortened: as §1
# [11] = biological target: AgLsb4
# Procedure, shortened: as §1
# [12] = biological target: AgMyo5
# Procedure, shortened: as §1
# [13] = biological target: AgNbp2
# Procedure, shortened: as §1
# [14] = biological target: AgRvs167
# Procedure, shortened: as §1
# [15] = biological target: AgSho1
# Procedure, shortened: as §1
# [16] = biological target: AgSla1-D1-D2
# Procedure, shortened: as §1
# [17] = biological target: AgSla1-D3
# Procedure, shortened: as §1
# [18] = biological target: CaAbp1-D1
# Procedure, shortened: as §1
# [19] = biological target: CaAbp1-D2
# Procedure, shortened: as §1
# [20] = biological target: CaBbc1
# Procedure, shortened: as §1
# [21] = biological target: CaBem1-D1
# Procedure, shortened: as §1
# [22] = biological target: CaBzz1-D1
# Procedure, shortened: as §1
# [23] = biological target: CaBzz1-D2
# Procedure, shortened: as §1
# [24] = biological target: CaCyk3
# Procedure, shortened: as §1
# [25] = biological target: CaFus1
# Procedure, shortened: as §1
# [26] = biological target: CaHof1
# Procedure, shortened: as §1
# [27] = biological target: CaHse1
# Procedure, shortened: as §1
# [28] = biological target: CaLsb1
# Procedure, shortened: as §1
# [29] = biological target: CaLsb4
# Procedure, shortened: as §1
# [30] = biological target: CaMyo5
# Procedure, shortened: as §1
# [31] = biological target: CaNbp2
# Procedure, shortened: as §1
# [32] = biological target: CaRvs167
# Procedure, shortened: as §1
# [33] = biological target: CaRvs167-3
# Procedure, shortened: as §1
# [34] = biological target: CaSho1
# Procedure, shortened: as §1
# [35] = biological target: CaSla1-D1-D2
# Procedure, shortened: as §1
# [36] = biological target: CaSla1-D3
# Procedure, shortened: as §1
# [37] = biological target: ScAbp1
# Procedure, shortened: as §1
# [38] = biological target: ScBbc1
# Procedure, shortened: as §1
# [39] = biological target: ScBem1-D1
# Procedure, shortened: as §1
# [40] = biological target: ScBzz1-D1
# Procedure, shortened: as §1
# [41] = biological target: ScBzz1-D2
# Procedure, shortened: as §1
# [42] = biological target: ScCyk3
# Procedure, shortened: as §1
# [43] = biological target: ScFus1
# Procedure, shortened: as §1
# [44] = biological target: ScHof1
# Procedure, shortened: as §1
# [45] = biological target: ScHse1
# Procedure, shortened: as §1
# [46] = biological target: ScLsb1
# Procedure, shortened: as §1
# [47] = biological target: ScLsb2
# Procedure, shortened: as §1
# [48] = biological target: ScLsb3
# Procedure, shortened: as §1
# [49] = biological target: ScLsb4
# Procedure, shortened: as §1
# [50] = biological target: ScMyo3
# Procedure, shortened: as §1
# [51] = biological target: ScMyo5
# Procedure, shortened: as §1
# [52] = biological target: ScNbp2
# Procedure, shortened: as §1
# [53] = biological target: ScPex13
# Procedure, shortened: as §1
# [54] = biological target: ScRvs167
# Procedure, shortened: as §1
# [55] = biological target: ScSho1
# Procedure, shortened: as §1
# [56] = biological target: ScSla1-D1-D2
# Procedure, shortened: as §1
# [57] = biological target: ScSla1-D3
# Procedure, shortened: as §1
# [58] = biological target: SpAbp1-D1
# Procedure, shortened: as §1
# [59] = biological target: SpBbc1
# Procedure, shortened: as §1
# [60] = biological target: SpBzz1-D1
# Procedure, shortened: as §1
# [61] = biological target: SpBzz1-D2
# Procedure, shortened: as §1
# [62] = biological target: SpCyk3
# Procedure, shortened: as §1
# [63] = biological target: SpHof1
# Procedure, shortened: as §1
# [64] = biological target: SpHof1-2
# Procedure, shortened: as §1
# [65] = biological target: SpHof1-3
# Procedure, shortened: as §1
# [66] = biological target: SpHse1
# Procedure, shortened: as §1
# [67] = biological target: SpLsb1
# Procedure, shortened: as §1
# [68] = biological target: SpLsb4
# Procedure, shortened: as §1
# [69] = biological target: SpMyo1
# Procedure, shortened: as §1
# [70] = biological target: SpNbp2
# Procedure, shortened: as §1
# [71] = biological target: SpPex13
# Procedure, shortened: as §1
# [72] = biological target: SpRvs167
# Procedure, shortened: as §1
# [73] = biological target: SpSla1-D1-D2
# Procedure, shortened: as §1
# [74] = biological target: SpSla1-D3
# Procedure, shortened: as §1
binder,measurement,setting,value
SSAAPPPPPRRATPE,SPOT peptide array binding signal intensity,[1],0.5
same,SPOT peptide array binding signal intensity,[2],602
same,SPOT peptide array binding signal intensity,[3],≤ 0
same,SPOT peptide array binding signal intensity,[4],122
same,SPOT peptide array binding signal intensity,[5],18
same,SPOT peptide array binding signal intensity,[6],≤ 0
same,SPOT peptide array binding signal intensity,[7],4
same,SPOT peptide array binding signal intensity,[8],0.5
same,SPOT peptide array binding signal intensity,[9],11
same,SPOT peptide array binding signal intensity,[10],355
same,SPOT peptide array binding signal intensity,[11],1120
same,SPOT peptide array binding signal intensity,[12],8
same,SPOT peptide array binding signal intensity,[13],0.5
same,SPOT peptide array binding signal intensity,[14],446
same,SPOT peptide array binding signal intensity,[15],3
same,SPOT peptide array binding signal intensity,[16],1
same,SPOT peptide array binding signal intensity,[17],12
same,SPOT peptide array binding signal intensity,[18],28.5
same,SPOT peptide array binding signal intensity,[19],23
same,SPOT peptide array binding signal intensity,[20],268
same,SPOT peptide array binding signal intensity,[21],≤ 0
same,SPOT peptide array binding signal intensity,[22],1350
same,SPOT peptide array binding signal intensity,[23],293
same,SPOT peptide array binding signal intensity,[24],≤ 0
same,SPOT peptide array binding signal intensity,[25],134
same,SPOT peptide array binding signal intensity,[26],31
same,SPOT peptide array binding signal intensity,[27],6
same,SPOT peptide array binding signal intensity,[28],0.5
same,SPOT peptide array binding signal intensity,[29],3810
same,SPOT peptide array binding signal intensity,[30],0.5
same,SPOT peptide array binding signal intensity,[31],1
same,SPOT peptide array binding signal intensity,[32],349
same,SPOT peptide array binding signal intensity,[33],0.5
same,SPOT peptide array binding signal intensity,[34],≤ 0
same,SPOT peptide array binding signal intensity,[35],1870
same,SPOT peptide array binding signal intensity,[36],0.25
same,SPOT peptide array binding signal intensity,[37],3
same,SPOT peptide array binding signal intensity,[38],0.5
same,SPOT peptide array binding signal intensity,[39],≤ 0
same,SPOT peptide array binding signal intensity,[40],24
same,SPOT peptide array binding signal intensity,[41],5
same,SPOT peptide array binding signal intensity,[42],1
same,SPOT peptide array binding signal intensity,[43],≤ 0
same,SPOT peptide array binding signal intensity,[44],7
same,SPOT peptide array binding signal intensity,[45],≤ 0
same,SPOT peptide array binding signal intensity,[46],315
same,SPOT peptide array binding signal intensity,[47],49.5
same,SPOT peptide array binding signal intensity,[48],3110
same,SPOT peptide array binding signal intensity,[49],711
same,SPOT peptide array binding signal intensity,[50],124
same,SPOT peptide array binding signal intensity,[51],83.8
same,SPOT peptide array binding signal intensity,[52],36
same,SPOT peptide array binding signal intensity,[53],300
same,SPOT peptide array binding signal intensity,[54],1890
same,SPOT peptide array binding signal intensity,[55],3
same,SPOT peptide array binding signal intensity,[56],1390
same,SPOT peptide array binding signal intensity,[57],≤ 0
same,SPOT peptide array binding signal intensity,[58],160
same,SPOT peptide array binding signal intensity,[59],≤ 0
same,SPOT peptide array binding signal intensity,[60],757
same,SPOT peptide array binding signal intensity,[61],142
same,SPOT peptide array binding signal intensity,[62],2.5
same,SPOT peptide array binding signal intensity,[63],10.2
same,SPOT peptide array binding signal intensity,[64],33.5
same,SPOT peptide array binding signal intensity,[65],366
same,SPOT peptide array binding signal intensity,[66],10.5
same,SPOT peptide array binding signal intensity,[67],101
same,SPOT peptide array binding signal intensity,[68],2800
same,SPOT peptide array binding signal intensity,[69],876
same,SPOT peptide array binding signal intensity,[70],≤ 0
same,SPOT peptide array binding signal intensity,[71],≤ 0
same,SPOT peptide array binding signal intensity,[72],1860
same,SPOT peptide array binding signal intensity,[73],62
same,SPOT peptide array binding signal intensity,[74],0.5
AAAPKHAPPPVPNET,SPOT peptide array binding signal intensity,[1],≤ 0
same,SPOT peptide array binding signal intensity,[2],≤ 0
same,SPOT peptide array binding signal intensity,[3],≤ 0
same,SPOT peptide array binding signal intensity,[4],96
same,SPOT peptide array binding signal intensity,[5],≤ 0
same,SPOT peptide array binding signal intensity,[6],≤ 0
same,SPOT peptide array binding signal intensity,[7],≤ 0
same,SPOT peptide array binding signal intensity,[8],≤ 0
same,SPOT peptide array binding signal intensity,[9],≤ 0
same,SPOT peptide array binding signal intensity,[10],≤ 0
same,SPOT peptide array binding signal intensity,[11],≤ 0
same,SPOT peptide array binding signal intensity,[12],2020
same,SPOT peptide array binding signal intensity,[13],≤ 0
same,SPOT peptide array binding signal intensity,[14],≤ 0
same,SPOT peptide array binding signal intensity,[15],≤ 0
same,SPOT peptide array binding signal intensity,[16],≤ 0
same,SPOT peptide array binding signal intensity,[17],11
same,SPOT peptide array binding signal intensity,[18],≤ 0
same,SPOT peptide array binding signal intensity,[19],≤ 0
same,SPOT peptide array binding signal intensity,[20],≤ 0
same,SPOT peptide array binding signal intensity,[21],≤ 0
same,SPOT peptide array binding signal intensity,[22],1240
same,SPOT peptide array binding signal intensity,[23],66.8
same,SPOT peptide array binding signal intensity,[24],≤ 0
same,SPOT peptide array binding signal intensity,[25],≤ 0
same,SPOT peptide array binding signal intensity,[26],≤ 0
same,SPOT peptide array binding signal intensity,[27],≤ 0
same,SPOT peptide array binding signal intensity,[28],≤ 0
same,SPOT peptide array binding signal intensity,[29],≤ 0
same,SPOT peptide array binding signal intensity,[30],795

# Source: the supplement of paper PMC4466140
